# Laboratory results: PubChem BioAssay AID1626 (SRMLSC, 2009)
# Hit rate of the full screen: of about 220,000 compounds, about 2,000 (0.91%) were called active. Another 2% or so got no clear call; they are omitted. No stated cut-off is given here; in the data, inconclusive means inhibition above about 80% without an active follow-up result; inactive means below that; test concentration not stated here. Only a sample is shown. Potency and affinity values are given separately.
# Test: M. tuberculosis H37Rv growth inhibitors, H37Rv strain (AID 1626);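 further: bacteria incubated seven days before Alamar blue readout; 0% = bacteria only wells and 100% = bacteria with antibiotic wells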
# Conditions: hits give high values, concentration not given here
row,SMILES,inhibition
1,COc1ccc(CNC(=O)C2C3C=CC4(CN(Cc5cccnc5)C(=O)C24)O3)cc1 (stereo not given),-7.2% (inactive)
2,COc1ccc(NC(=O)C(=O)N/N=C(\C)CC(=O)Nc2ccccn2)c(OC)c1,-16.2% (inactive)
3,NS(=O)(=O)c1ccc(NC(=O)CCC2CCCCC2)cc1,-3.12% (inactive)
4,O=C(CCc1ccc(Oc2cc([N+](=O)[O-])cc([N+](=O)[O-])c2)cc1)N1CCCCC1,3.78% (inactive)
5,CC1CCN(C(=O)CCc2ccc(Oc3cc([N+](=O)[O-])cc([N+](=O)[O-])c3)cc2)CC1,71.9% (inactive)
6,CC1(C)S/C(=N/N=C/c2ccco2)NC1=O,3.45% (inactive)
7,CCOc1ccc(-n2c(N)c(C(=O)N3CCN(C)CC3)sc2=S)cc1,2.86% (inactive)
8,CN(C)S(=O)(=O)N1CCN(c2ccc([N+](=O)[O-])c(N3CCOCC3)c2)CC1,6.14% (inactive)
9,Cc1c(O)ccc(-c2n[nH]c(C(=O)O)c2-c2nc3ccccc3s2)c1O,-16.8% (inactive)
10,O=C(CC(Sc1n[nH]c(-c2ccccc2)n1)c1ccccc1)NCc1ccccc1 (stereo not given),-4.33% (inactive)
11,O=C(NCc1c(F)cccc1F)c1cc(COc2c(F)cccc2F)on1,4.13% (inactive)
12,COC(=O)OCC12CCC(O1)C1(C)C(=O)OCC21 (stereo not given),2.41% (inactive)
13,COC(/C=C/Nc1ccc(Br)cc1)=C(C#N)C#N,-3.61% (inactive)
14,CC1CCN(CCC(=O)NN)CC1,1.23% (inactive)
15,CCOC(=O)/C(C#N)=N/Nc1ccccc1OC,12.6% (inactive)
16,COc1ccc(-c2cc(C3CCN(c4cc(Cl)nc(N)n4)CC3)[nH]n2)cc1,4.7% (inactive)
17,Nc1nc(Cl)cc(N2CCC(c3cc(-c4ccc(Cl)cc4Cl)n[nH]3)CC2)n1,8.57% (inactive)
18,O=c1c2c3c(sc2nc2n1N=C(c1cccs1)CS2)CCCC3,3.06% (inactive)
19,CC(=O)Nc1ccc(S(=O)(=O)N2CCN(CCN3CCOCC3)CC2)cc1Cl,-2.42% (inactive)
20,O=C(CCc1ccccc1)Nc1nc2c(F)cc(F)cc2s1,12.2% (inactive)
21,O=C(Nc1nc(-c2cc(F)ccc2F)cs1)C1=NN(c2ccccc2)C(=O)CC1,8.23% (inactive)
22,O=C(Nc1nc2ccc(F)cc2s1)c1cccs1,-2.98% (inactive)
23,O=C(NNc1nc2c(F)cc(F)cc2s1)c1ccccc1,6.46% (inactive)
24,O=C(Nc1nc2ccccc2s1)c1ccc(F)cc1,2.23% (inactive)
25,Cc1onc(-c2ccccc2)c1C(=O)Nc1nc(-c2cc(F)ccc2F)cs1,-3.02% (inactive)

row,SMILES,inhibition
1,S=C(NCC1CCCO1)Nc1ccccc1Cl (stereo not given),-6.63% (inactive)
2,CC(C)(C)C(O)(CC#CCN1CCCC1)c1ccccc1 (stereo not given),-4.05% (inactive)
3,O=C(NCC1OCCc2ccccc21)C1COc2ccccc2O1 (stereo not given),9.06% (inactive)
4,Cc1cccc(NC(=O)C2(c3cccs3)CCOCC2)n1,-3.03% (inactive)
5,CCn1c(=O)cc(N2CCN(C(=O)c3ccco3)CC2)[nH]c1=O,11.9% (inactive)
6,O=C(COC(=O)C1CC1)Nc1ccc2[nH]c(=O)[nH]c2c1,1.3% (inactive)
7,CCOC(=O)CSc1cc(C)nc2ccc(OC)cc12,-0.58% (inactive)
8,COC(=O)CSc1cc(C)nc2ccc(OC)cc12,10.7% (inactive)
9,CCCCOC(=O)C1=C(C)Nc2ncnn2C1c1cccc(OC)c1 (stereo not given),-2.89% (inactive)
10,Cc1[nH]c2ccccc2c1/C=N/NC(=O)CNC(=O)c1ccccc1,-7.99% (inactive)
11,Cc1cc(C)n(CC(C)NCc2cn[nH]c2-c2ccc(C)c(C)c2)n1 (stereo not given),1.18% (inactive)
12,CC1=C(/C=C/C(C)=C/C=C/C(C)=C\C(=O)O)C(C)(C)CCC1,-10.9% (inactive)
13,CC1=C(/C=C/C(C)=C/C=C/C(C)=C/C(=O)O)C(C)(C)CCC1,-5.32% (inactive)
14,CN(C)c1ccc(N=Nc2ccccc2C(=O)OCC(=O)NC2CCCC2)cc1,46% (inactive)
15,CN(C)c1ccc(N=Nc2ccccc2C(=O)OCC(=O)N(C)C2CCCCC2)cc1,27.3% (inactive)
16,Nc1cc(C(=O)c2cccs2)ccc1Cl,-7.59% (inactive)
17,Cc1ncc([N+](=O)[O-])n1CC(=O)NC(C)(C)C,-1.73% (inactive)
18,CC(=O)N/C(=C\c1ccc(F)cc1)C(=O)N(C)C,-5.54% (inactive)
19,COc1ccc(N2CCN(C(CNC(=O)c3cccc(Cl)c3)c3cccnc3)CC2)cc1 (stereo not given),-9.59% (inactive)
20,COc1ccc(CCNCC(O)COc2cccc(Br)c2)cc1 (stereo not given),-1.52% (inactive)
21,OC(CNCCc1ccccc1)COc1ccc(OCC(O)CNCCc2ccccc2)cc1 (stereo not given),-6.51% (inactive)
22,CCN(CC)S(=O)(=O)c1ccc(N2CCOCC2)c(NC(=O)c2cccc3ccccc23)c1,11.2% (inactive)
23,CC1CN(C(=O)c2cccc(S(=O)(=O)N3CCOCC3)c2)CC(C)O1 (stereo not given),-11.8% (inactive)
24,Cc1ccccc1-n1ncc(C(C)NC(=O)c2ccccc2)c1C (stereo not given),-0.68% (inactive)
25,O=C(NCc1ccccc1)NC(=O)c1ccccc1,-2.58% (inactive)

row,SMILES,inhibition
1,COCCN=C1Sc2nc3ccc(C)cc3cc2CN1Cc1ccco1,-8.23% (inactive)
2,COCCN=C1Sc2nc3cc(C)c(C)cc3cc2CN1Cc1cccs1,10% (inactive)
3,Cc1c(-n2cc(C(=O)O)c(=O)c3cc(F)c(N4CCCC4)c(F)c32)c(=O)n(-c2ccccc2)n1C,3.58% (inactive)
4,O=C(O)c1cn(-c2ccc(F)c(F)c2)c2c(F)c(F)c(F)c(F)c2c1=O,6.77% (inactive)
5,COC(=O)c1c(N2C(=O)[C@H]3[C@@H](C2=O)[C@]2(C(=O)Nc4c2ccc(C)c4C)N2CCC[C@@H]32)sc(C)c1C,4.68% (inactive)
6,CN(C)c1ccc(/C=N/N=C(N)N)cc1[N+](=O)[O-],-2.01% (inactive)
7,O=c1c2cc(NC(=S)N3CCCC3)ccc2nc2n1CCCCC2,5.39% (inactive)
8,O=C(O)C12C[C@H]3C[C@@H](C1)CC(n1ncc(N4CCN(c5ccccc5)CC4)c(Cl)c1=O)(C3)C2,-7.44% (inactive)
9,CCc1ccc(N=CC2=C(O)CC(c3ccco3)CC2=O)cc1 (stereo not given),81% (inactive)
10,Cc1ccc(N=CC2=C(O)CC(c3ccco3)CC2=O)cc1 (stereo not given),-4.64% (inactive)
11,COC(=O)c1[nH]c2cccc(OC)c2c1NC(=O)CCN1CCC(C(N)=O)CC1,-3.72% (inactive)
12,CNC(=O)c1csc(-c2ccc(C)cc2)n1,-5.14% (inactive)
13,O=C(O)c1ccc(-c2nc(-c3ccccc3)cs2)cc1,-1.73% (inactive)
14,O=C(O)c1ccc(-c2nc(-c3ccc(Cl)c(Cl)c3)cs2)cc1,8.4% (inactive)
15,CNC(=O)c1csc(-c2ccncc2)n1,-3.82% (inactive)
16,CC(C)OCCCNS(=O)(=O)c1ccc2c(c1)OCCO2,2.36% (inactive)
17,CN(C(=O)CO/N=C/c1ccc(OC(F)F)cc1)C1CCS(=O)(=O)C1 (stereo not given),8.36% (inactive)
18,CCOc1ccc(-c2cc(CCCC(=O)Nc3cc(OC)ccc3OC)no2)cc1,9.58% (inactive)
19,CCOc1ccc(-c2cc(CCCC(=O)NCCC(C)C)no2)cc1,-2.14% (inactive)
20,CCOc1ccc(-c2cc(CCCC(=O)NCCc3ccccc3)no2)cc1,4.69% (inactive)
21,CCOc1ccc(-c2cc(CCCC(=O)NCCCOC)no2)cc1,4.11% (inactive)
22,CN(C)c1nc(-c2ccccn2)nnc1-c1ccccc1,68% (inactive)
23,C=CCNc1nc(-c2ccccn2)nnc1-c1ccccc1,37% (inactive)
24,Cc1ccn(C(=O)c2cc3c(C)nn(-c4ccccc4)c3s2)n1,10.1% (inactive)
25,CC(C)(O)C(=O)NNC(=S)Nc1ccc(F)c(Cl)c1,14.7% (inactive)

row,SMILES,inhibition
1,COC(=O)C1=C(SC)N(c2ccc(OC)cc2)C(c2ccccc2)CC1=O (stereo not given),-3.65% (inactive)
2,COc1ccc(N2C(=O)C3CCCN3C2c2ccccc2F)cc1 (stereo not given),-5.95% (inactive)
3,Cc1ccc(N2C(=O)C(CN(C)C)C2c2ccccc2)cc1 (stereo not given),-4.35% (inactive)
4,Cc1ccc(N2C(=O)C(CN3CCCC3)C2c2ccccc2)cc1 (stereo not given),27.1% (inactive)
5,O=C1c2ccccc2NC(c2ccc3c(c2)OCCO3)N1c1ccc2c(c1)OCCO2 (stereo not given),-7.93% (inactive)
6,O=C(O)C1CC(=O)N(c2ccc3c(c2)OCCO3)C1 (stereo not given),5.06% (inactive)
7,O=C(NN1CCOCC1)c1cc(-c2ccc(Br)cc2)nc2ccccc12,7.15% (inactive)
8,CC(=O)NCCC(=O)Nc1ccc(F)cc1C,-1.47% (inactive)
9,Cc1nn(-c2cccc([N+](=O)[O-])c2)c(N)c1-c1ccccc1,7.18% (inactive)
10,COCCNc1nc(-c2ccc(OC)cc2)c(-c2ccc(OC)cc2)s1,15.7% (inactive)
11,Cc1csc(Cn2c(CN(C)C)nc3ccccc3c2=O)n1,5.39% (inactive)
12,COc1cc([N+](=O)[O-])cc(CN2CCCCC2)c1O,2.21% (inactive)
13,O=C(CN1CCc2ccccc2C1)NC1CCCC1,-13.6% (inactive)
14,CC(=O)N(Cc1c(C)nn(-c2ccccc2)c1Cl)c1ccc(Cl)cc1,-13.6% (inactive)
15,CCC(=O)N(Cc1c(C)nn(-c2ccccc2)c1Cl)c1ccc(Cl)cc1,8.67% (inactive)
16,CCn1cc(C(=O)OCC(=O)c2ccc(Cl)cc2)c(=O)c2ccc(C)nc21,-8.38% (inactive)
17,O=C1CC(c2ccc(F)cc2)Sc2nc(C34CC5CC(CC(C5)C3)C4)nn21 (stereo not given),5.92% (inactive)
18,Cc1ccc(SCn2nnc3ccccc3c2=O)c(C)c1,-6.38% (inactive)
19,COc1ccc2nc(/C=N/NC(=O)[C@@H]3CCCN3C(=O)OC(C)(C)C)ccc2c1,-1.11% (inactive)
20,Clc1ccc(-c2nnc(NC3=NCCCCC3)o2)cc1,-12.1% (inactive)
21,CC(=O)Nc1ccc2c(c1)CCCC2,0.76% (inactive)
22,O=C(COc1ccc(Cl)cc1)Nc1nnc(-c2ccco2)o1,0.85% (inactive)
23,O=C(COc1ccccc1)Nc1nnc(-c2ccccc2)o1,12.6% (inactive)
24,O=C(NCc1nnc2n1CCCCC2)c1ccc(Cl)cc1Cl,-8.85% (inactive)
25,CC(=O)Nc1cccc(-c2nnc(-c3ccccc3)o2)c1,-12.3% (inactive)
